Measurements as given in PubChem BioAssay (NCI).
About 79,000 compounds went through this panel and 15% of them were active in at least one assay; those are over-represented in the sample as a whole. Calls of active or inactive are those of the source. No stated cut-off is given here; in the data, active means growth inhibition above about 70%; inactive means the rest.

Columns and labels:
[1] = NCI Yeast Anticancer Drug Screen. Data for the rad52 strain (AID 147);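 further: 0% = growth of vehicle-treated control cultures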; conditions: S. cerevisiae rad52 mutant growth inhibition, active compounds read high
Procedure, shortened: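 Yeast strain carrying a DNA damage repair alteration was exposed to test compounds. Growth inhibition was measured relative to vehicle-treated controls.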

[2] = NCI Yeast Anticancer Drug Screen. Data for the wt1 strain (AID 149);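 further: 0% = growth of vehicle-treated wt1 cultures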; conditions: S. cerevisiae wt1 strain (SPY 50644) growth inhibition, active compounds read high
Procedure, shortened: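 Each compound is tested on wt1 yeast and the loss of growth versus vehicle gives the inhibition value.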

[3] = NCI Yeast Anticancer Drug Screen. Data for the rad50EPP+ strain (AID 151);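 further: 0% = growth of vehicle-treated control cultures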; conditions: S. cerevisiae rad50 mutant strain, active compounds read high
Procedure, shortened: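 Yeast strain carrying rad50 alteration (rad50EPP+) exposed to compounds; growth inhibition measured relative to vehicle-treated controls.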

[4] = NCI Yeast Anticancer Drug Screen. Data for the mgt1 strain (AID 153); conditions: S. cerevisiae mgt1 mutant growth inhibition, active compounds read high
Procedure, shortened: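 Yeast mgt1 strain (DNA repair/cell-cycle alteration panel) exposed to compounds; growth inhibition measured relative to vehicle-treated controls.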

[5] = NCI Yeast Anticancer Drug Screen. Data for the rad50 strain (AID 155);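 further: 0% = growth of vehicle-only cultures of the same strain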; conditions: S. cerevisiae rad50 strain growth inhibition, active compounds read high
Procedure, shortened: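 Vehicle-treated cultures provide the reference for the growth inhibition reported for compound-exposed, repair-deficient yeast.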

[6] = NCI Yeast Anticancer Drug Screen. Data for the mec2-1 strain (AID 157); conditions: S. cerevisiae mec2-1 strain, active compounds read high
Procedure, shortened: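 mec2-1 yeast strain, carrying an alteration in DNA damage repair or cell cycle control, was exposed to compounds; growth inhibition was measured relative to vehicle-treated controls.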

[7] = NCI Yeast Anticancer Drug Screen. Data for the rad14 strain (AID 159);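 further: 0% = growth of vehicle-treated control cultures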; conditions: S. cerevisiae rad14 strain growth inhibition, active compounds read high
Procedure, shortened: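 Inhibition of growth is reported for a repair-deficient yeast mutant following compound treatment, calculated relative to cultures that received vehicle.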

[8] = NCI Yeast Anticancer Drug Screen. Data for the sgs1 mgt1 strain (AID 161);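 further: 0% = growth of cultures given vehicle only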; conditions: S. cerevisiae sgs1 mgt1 strain, active compounds read high
Procedure, shortened: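 This yeast growth screen uses a strain with defined DNA-repair lesions; compound-treated growth is compared with vehicle-treated growth.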

[9] = NCI Yeast Anticancer Drug Screen. Data for the CLN2oe strain (AID 163);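 further: 0% = growth of vehicle-only control cultures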; conditions: S. cerevisiae CLN2oe strain, active compounds read high
Procedure, shortened: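 Yeast cells carrying a defined cell-cycle control alteration were exposed to test compounds. Growth inhibition was scored against vehicle-treated control cultures.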

[10] = NCI Yeast Anticancer Drug Screen. Data for the cln2 rad14 strain (AID 165);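 further: 0% = growth equal to vehicle treated cultures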; conditions: S. cerevisiae cln2 rad14 strain, active compounds read high
Procedure, shortened: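 Yeast carrying cln2 and rad14 alterations (cell cycle control and DNA damage repair) were exposed to compounds. Growth inhibition was measured against vehicle-treated controls.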

[11] = NCI Yeast Anticancer Drug Screen. Data for the bub3 strain (AID 167); conditions: S. cerevisiae bub3 mutant strain, active compounds read high
Procedure, shortened: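 Mutant yeast screening strain plus compound; vehicle-treated cultures serve as the 0% inhibition reference.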

[12] = NCI Yeast Anticancer Drug Screen. Data for the wt2 strain (AID 169); conditions: S. cerevisiae wt2 strain growth inhibition, active compounds read high
Procedure, shortened: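 Yeast cells were exposed to test compounds, and growth inhibition was measured relative to vehicle-treated controls.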

[13] = NCI Yeast Anticancer Drug Screen. Data for the mlh1 strain (AID 171);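 further: 0% = growth of vehicle-treated control cultures of the same strain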; conditions: S. cerevisiae mlh1 strain growth inhibition, active compounds read high
Procedure, shortened: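 Yeast carrying a defined genetic alteration in DNA damage repair or cell cycle control were exposed to test compounds. Growth inhibition was measured relative to vehicle-treated controls.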

[14] = NCI Yeast Anticancer Drug Screen. Data for the sgs1 strain (AID 173);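 further: 0% = growth of vehicle-only control cultures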; conditions: S. cerevisiae sgs1 mutant, active compounds read high
Procedure, shortened: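 Yeast mutant strains carrying defined defects in DNA damage repair or cell cycle control were exposed to test compounds. Growth inhibition was scored against vehicle-treated controls.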

[15] = NCI Yeast Anticancer Drug Screen. Data for the mlh1 rad18 strain (AID 175); conditions: S. cerevisiae mlh1 rad18 strain growth inhibition, active compounds read high
Procedure, shortened: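 Growth inhibition of the yeast strain was measured after compound exposure and expressed relative to vehicle-treated controls. The strain carries defined defects in DNA damage repair.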

[16] = NCI Yeast Anticancer Drug Screen. Data for the rad18 strain (AID 177); conditions: S. cerevisiae rad18 mutant growth inhibition, active compounds read high
Procedure, shortened: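 Yeast carrying a defined DNA damage repair alteration were exposed to compounds. Growth inhibition was expressed relative to vehicle-treated controls.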

[17] = at 5.0 µM (retest, dose inferred, filed as 0.5)
[18] = at 50.0 µM (retest, dose inferred, filed as 5.0)

Measured: growth inhibition

COC(=O)C1=C(C)NC(C)=C(C(=O)OCCCN2CCC(c3ccccc3)(c3ccccc3)CC2)C1c1cccc([N+](=O)[O-])c1 (stereo unspecified)
active: [1]; at 11.0 µM 97% | [1]; at 33.0 µM 97% | [1]; at 100.0 µM 88% | [2]; at 33.0 µM 98% | [2]; at 100.0 µM 94% | [3]; at 3.7 µM 86% | [3]; at 11.0 µM 88% | [3]; at 33.0 µM 92% | [3]; at 100.0 µM 82% | [4]; at 11.0 µM 98% | [4]; at 33.0 µM 98% | [4]; at 100.0 µM 93% | [5]; at 11.0 µM 97% | [5]; at 33.0 µM 95% | [5]; [18] 99% | [5]; at 50.0 µM 94.5% | [5]; at 100.0 µM 84% | [6]; at 11.0 µM 98% | [6]; at 33.0 µM 98% | [6]; [18] 98% | [6]; at 50.0 µM 95.9% | [6]; at 100.0 µM 92% | [7]; at 3.7 µM 76% | [7]; at 11.0 µM 99% | [7]; at 33.0 µM 98% | [7]; at 100.0 µM 89% | [8]; [18] 98% | [8]; at 50.0 µM 94% | [9]; at 11.0 µM 96% | [9]; at 33.0 µM 98% | [9]; at 100.0 µM 84% | [10]; [18] 98% | [10]; at 50.0 µM 94.2% | [11]; at 11.0 µM 83% | [11]; at 33.0 µM 98% | [11]; [18] 97% | [11]; at 50.0 µM 97% | [11]; at 100.0 µM 90% | [12]; at 11.0 µM 98% | [12]; at 33.0 µM 97% | [12]; at 100.0 µM 91% | [13]; at 11.0 µM 98% | [13]; at 33.0 µM 98% | [13]; at 100.0 µM 92% | [14]; at 11.0 µM 97% | [14]; at 33.0 µM 98% | [14]; at 100.0 µM 91% | [15]; [17] 74% | [15]; [18] 98% | [15]; at 50.0 µM 92.7% | [16]; at 11.0 µM 94% | [16]; at 33.0 µM 97% | [16]; at 100.0 µM 88%
inactive: [1]; at 1.2 µM -8% | [1]; at 3.7 µM 2% | [2]; at 1.2 µM -3% | [2]; at 3.7 µM -5% | [2]; at 11.0 µM 69% | [3]; at 1.2 µM 66% | [4]; at 1.2 µM -5% | [4]; at 3.7 µM 22% | [5]; at 1.2 µM 1% | [5]; at 3.7 µM 48% | [5]; [17] 37% | [6]; at 1.2 µM -1% | [6]; at 3.7 µM 16% | [6]; [17] 9% | [7]; at 1.2 µM 20% | [8]; [17] 50% | [9]; at 1.2 µM -3% | [9]; at 3.7 µM 21% | [10]; [17] 14% | [11]; at 1.2 µM 11% | [11]; at 3.7 µM 16% | [11]; [17] 42% | [12]; at 1.2 µM -4% | [12]; at 3.7 µM 25% | [13]; at 1.2 µM 1% | [13]; at 3.7 µM 51% | [14]; at 1.2 µM -3% | [14]; at 3.7 µM 23% | [16]; at 1.2 µM -7% | [16]; at 3.7 µM 9%

OC1CSCCCSCCSCCCSC1
active: [11]; [18] 82%
inactive: [1]; at 1.2 µM -53% | [1]; at 3.7 µM -55% | [1]; at 11.0 µM -49% | [1]; at 33.0 µM -61% | [1]; at 100.0 µM -48% | [2]; at 1.2 µM -12% | [2]; at 3.7 µM -16% | [2]; at 11.0 µM -22% | [2]; at 33.0 µM -25% | [2]; at 100.0 µM -25% | [3]; at 1.2 µM -30% | [3]; at 3.7 µM -52% | [3]; at 11.0 µM -49% | [3]; at 33.0 µM -29% | [3]; at 100.0 µM -35% | [4]; at 1.2 µM -5% | [4]; at 3.7 µM -6% | [4]; at 11.0 µM -10% | [4]; at 33.0 µM -9% | [4]; at 100.0 µM -29% | [5]; at 1.2 µM -28% | [5]; at 3.7 µM -27% | [5]; [17] -11% | [5]; at 11.0 µM -3% | [5]; at 33.0 µM -2% | [5]; [18] -14% | [5]; at 50.0 µM 12.3% | [5]; at 100.0 µM -25% | [6]; at 1.2 µM -22% | [6]; at 3.7 µM -27% | [6]; [17] -48% | [6]; at 11.0 µM -21% | [6]; at 33.0 µM 4% | [6]; [18] 5% | [6]; at 50.0 µM 20.5% | [6]; at 100.0 µM -29% | [7]; at 1.2 µM -35% | [7]; at 3.7 µM -37% | [7]; at 11.0 µM -28% | [7]; at 33.0 µM -36% | [7]; at 100.0 µM -47% | [8]; [17] -1% | [8]; [18] 4% | [8]; at 50.0 µM 28.7% | [9]; at 1.2 µM -5% | [9]; at 3.7 µM -12% | [9]; at 11.0 µM 3% | [9]; at 33.0 µM 17% | [9]; at 100.0 µM 1% | [10]; [17] 12% | [10]; [18] 25% | [10]; at 50.0 µM 10.7% | [11]; at 1.2 µM -8% | [11]; at 3.7 µM 0% | [11]; [17] 16% | [11]; at 11.0 µM 16% | [11]; at 33.0 µM 64% | [11]; at 50.0 µM 69.2% | [11]; at 100.0 µM 68% | [12]; at 1.2 µM -30% | [12]; at 3.7 µM -17% | [12]; at 11.0 µM -16% | [12]; at 33.0 µM -31% | [12]; at 100.0 µM -22% | [13]; at 1.2 µM -4% | [13]; at 3.7 µM 16% | [13]; at 11.0 µM 2% | [13]; at 33.0 µM 16% | [13]; at 100.0 µM -17% | [14]; at 1.2 µM -9% | [14]; at 3.7 µM -5% | [14]; at 11.0 µM -10% | [14]; at 33.0 µM -14% | [14]; at 100.0 µM -24% | [15]; [17] -22% | [15]; [18] 22% | [15]; at 50.0 µM 26.9%
